Compounds with a hit are over-represented: about 2.9% of the library has one in this group of screens.
HEK293 tox: qHTS of GLP-1 Receptor Inverse Agonists: Cytotox Screen | HEK293 cAMP-luciferase reporter cells, luminescence, 24 h | Potency, µM (series often up to 38.3 µM), without a hit: at the highest dose activity change, negative = inhibition, usual class: inhibitors | hit rate 0.13% among 410,000 | AID 624418, 2012;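 further: loss of luciferase light is scored as toxicity; potency means the concentration at half of the fitted maximal effect; on the % scale 0 is the no-effect control and ±100 the full control effect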
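Quantitative HTS format, 1536 wells, 200 cells/uL seeded. Compounds: 23 nL, 24 h, 37 °C. Detection: luciferase reagent, luminescence at 12 min RT; decreased signal taken as cytotoxic.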
p53 reactivation: qHTS assay for re-activators of p53 using a Luc reporter. H1299 p53-A138V BP100-luciferase reporter, luminescence, 24 h. Potency, µM (doses to about 92.2 µM), for inactives: at the top dose activity change, positive = activation, actives largely listed as activators. hit rate 0.063% among 320,000. AID 504706, 2011; further: potency means the concentration at half of the fitted maximal effect; % of control where 0% means no effect; nearly all actives have a fitted effect of over 45% in size
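p53-null H1299 cells stably carrying temperature-sensitive p53-A138V and a BP100-luciferase reporter were pinned with compounds (4-point, 1:5 series) and held 24 hrs at 37 deg C. Luminescence was read 10 min after detection reagent.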
GLP-1R agonist: qHTS of GLP-1 Receptor Agonists; AID 624172, 2012; hit rate 0.007% among 380,000; Glucagon-like peptide 1 receptor (Homo sapiens), P43220; HEK293 GLP-1R CRE-luciferase, luminescence, 4-6 h; cells express a hypersensitive GLP-1R form; Potency, µM (titrated, usually from 45.6 µM), inactives show at the highest dose activation, hits mostly activators; further: potency means the concentration at half of the fitted maximal effect; % of control where 0% means no effect
Target sequence (P43220 whole entry, looked up): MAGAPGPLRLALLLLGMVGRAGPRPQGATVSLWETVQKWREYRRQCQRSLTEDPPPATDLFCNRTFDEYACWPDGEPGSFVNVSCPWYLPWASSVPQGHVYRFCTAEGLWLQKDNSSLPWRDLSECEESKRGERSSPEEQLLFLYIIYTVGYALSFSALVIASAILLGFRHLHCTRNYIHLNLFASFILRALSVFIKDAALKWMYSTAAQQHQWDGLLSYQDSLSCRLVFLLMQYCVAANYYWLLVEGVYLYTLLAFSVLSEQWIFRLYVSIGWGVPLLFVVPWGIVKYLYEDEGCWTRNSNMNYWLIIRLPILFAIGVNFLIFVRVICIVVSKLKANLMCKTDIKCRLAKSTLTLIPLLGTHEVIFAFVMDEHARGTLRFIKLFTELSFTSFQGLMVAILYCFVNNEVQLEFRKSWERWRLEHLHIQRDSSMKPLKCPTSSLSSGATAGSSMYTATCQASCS
ClpP mod: qHTS Assay for Activators of ClpP; Potency, µM (titrated, usually from 57.5 µM), for the others: at the top dose activity change, negative = active; AID 651965, 2013; hit rate 1.9% among 340,000; purified B. subtilis ClpP, FRET peptide cleavage, 20 min; ATP-dependent Clp protease proteolytic subunit (Bacillus subtilis (strain 168)), P80244; active means well fitted falling curve with a large enough effect; inconclusive means small, poorly fitted or top-dose-only effect; inactive means no such curve, though single readings can be large or run the other way; further: potency means the concentration at half of the fitted maximal effect; the source files actives as falling curves though it sought activators and does not explain the sign; nearly all actives have a fitted effect of over 65% in size
Target sequence (P80244 whole entry, looked up): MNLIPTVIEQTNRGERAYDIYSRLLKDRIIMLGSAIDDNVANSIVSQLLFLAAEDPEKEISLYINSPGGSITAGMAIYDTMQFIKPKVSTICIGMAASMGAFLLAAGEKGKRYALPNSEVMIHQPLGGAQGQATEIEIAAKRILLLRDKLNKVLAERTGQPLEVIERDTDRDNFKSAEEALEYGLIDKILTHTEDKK
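Purified B. subtilis ClpP, 10 microg/mL final in Tris/HCl pH8 with KCl, BSA, glycerol and Tween-20, cleaved an Abz/nitrotyrosine-quenched decapeptide. Fluorescence (ex 320, em 430) was read at 0 and 20 min at room temperature. Delta was normalized to 5.8 microM ADEP and DMSO/no-enzyme controls.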
GLP1R inv ag: qHTS of GLP-1 Receptor Inverse Agonists (Inhibition Mode); Glucagon-like peptide 1 receptor (Homo sapiens), P43220; HEK293 GLP-1R CRE-luciferase, luminescence, 24 h; GLP-1R form is constitutively active; Potency, µM (top dose mostly 38.3 µM), for inactives: top-dose activity change, negative = inhibition, actives largely listed as inhibitors; hit rate 1.6% among 410,000; AID 624417, 2012; further: potency means the concentration at half of the fitted maximal effect; on the % scale 0 is the no-effect control and ±100 the full control effect; nearly all actives have a fitted effect of over 55% in size
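HEK293 cells stably co-expressing a cAMP-responsive luciferase reporter and constitutively active GLP-1R were seeded, incubated 12 h, then exposed to compounds for 24 h at 37 C. Luminescence was read 12 min after detection reagent; inverse agonists lower signal.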
LDHA block: qHTS assay for inhibitors of human lactate dehydrogenase. purified LDHA, NADH/diaphorase-resazurin fluorescence; active compounds read low. AID 1347041, 2019. hit rate 0.15% among 480,000. L-lactate dehydrogenase A chain (Homo sapiens), P00338. activity change, % (values are at about 110 or 230 µM); in the data active means activity change below about -30%; inconclusive means mostly about -25% to -30%;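 further: plate controls were DMSO wells for no effect and wells without enzyme for full effect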
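LDH5 2 nM; NADH 0.06 mM, pyruvate 0.2 mM; 200 mM Tris pH 7.4, EDTA, Tween-20; 5 min RT. Detection: diaphorase 0.133 mg/mL + resazurin 37 µM, fluorescence ex540/em590 at 0 and 20 min; normalized to enzyme-free and DMSO wells.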
An asterisk follows results filed as active; u = inconclusive; x = no result given; [ ] = another dose, or the depositor's remark. Unless noted, the call rests on the fitted dose curve; in most records, active means well fitted curve in the direction sought with a large enough effect; inconclusive means small, poorly fitted or top-dose-only effect, or another doubt; inactive means no such curve, though single readings can be large; an effect the other way counts as inactive or inconclusive.

SMILES	HEK293 tox	p53 reactivation	GLP-1R agonist	ClpP mod	GLP1R inv ag	LDHA block
O=C(Oc1ccccc1)c1cc(O)c(O)c(O)c1	-23%	x	-9%	-15%	14%	-35*
CCn1nc(C)c(/C=N/NC(=O)c2c[nH]c3ccccc23)c1C	-18%	u	12%	4%	81%	0
CCOc1cc(S(=O)(=O)n2cc(-c3ccc(F)cc3)c(N)n2)cc(OCC)c1OCC	u	-25%	1%	-1%	2.2µM*	-1
Cc1cc(-c2nc3ccccc3o2)c2ccccc2n1	11%	6%	17%	6%	80%	-2
COC(=O)c1c(-n2cnnn2)sc(C)c1C	5%	-3%	9%	22µM*	-3%	2
COc1ccc(N(C)C(=O)CCC(=O)Nc2ccc3nc(N4CCOCC4)cc(C)c3c2)c(OC)c1	2%	12%	12%	28µM*	65%	10
COc1cc(NS(=O)(=O)c2ccc(OC)c(C)c2C)c(OC)cc1Cl	-22%	3%	2%	0%	4µM*	1
COc1cc2c(cc1NC(=S)Nc1cccc(C)c1)oc1ccccc12	u	12%	-2%	11µM*	0%	4
CCCCCNC(=O)c1c[nH]c2ccc(S(=O)(=O)N3CCC4(CC3)OCCO4)cc2c1=O	14%	-6%	1%	16µM*	20%	-3
COc1ccccc1-c1sc2cc3c(cc2c1-c1ccc2c(c1)OCO2)OCO3	4%	u	3%	4%	u	2
CC(C)C1Cc2c(sc(N)c2C#N)CO1 (centres undefined)	x	x	x	x	x	9
COC(=O)Cc1[nH]nc2c1C(c1cccc(OC)c1OC)C(C#N)=C(N)O2 (centres undefined)	0%	-4%	0%	28µM*	7%	-2
Cc1cccc(-n2c(CCc3ccccc3)nnc2SCC(=O)c2ccccc2)c1	u	2%	-2%	1%	5µM*	-2
CN(CCC#N)S(=O)(=O)c1ccc2[nH]cc(C(=O)NCCc3ccccc3)c(=O)c2c1	20%[1.53 µM]	-8%	2%	28µM*	18%	-9
CCCOC(=O)c1ccc(Oc2cn[nH]c2-c2ccc(O)cc2O)cc1	4%	-1%	5%	-2%	u	3
CC12CCC(C(=O)Nc3cccnc3)(CC1=O)C2(C)C (centres undefined)	2%	0%	-3%	0%	7%	-2
CC(C)C[C@H](CO)N(Cc1ccccc1)S(=O)(=O)N(Cc1ccccc1)[C@@H](CO)CC(C)C	u	-13%	-1%	0%	5.6µM*	8
Cc1ccc(NC(=O)CCn2cccn2)c(C)c1	4%	x	x	0%	9%	-3
COc1ccc(NC(=O)Nc2ccc(OC)c(OC)c2)c([N+](=O)[O-])c1	-20%	7%	-8%	-16%	-2%	7
Cc1oc2c(CN3CCOCC3)c(O)ccc2c(=O)c1-c1ccc(Br)cc1	-12%	5%	-1%	14µM*	u	-9
CCn1c(NCc2cc(Br)ccc2NS(=O)(=O)c2ccc(C)cc2)nc2ccccc21	-30%	6%	-32%	-5%	11µM*	1
COc1ccc(N(CC(=O)NCCSc2ccccc2)S(=O)(=O)c2ccccc2)c(OC)c1	-1%	-7%	2%	1%	10µM*	16
O=C(NCc1ccc(F)cc1)C1CCN(S(=O)(=O)N2CCOCC2)CC1	4%	3%	1%	-2%	0%	-4
CCOc1ccc(NC(=O)CSc2nnc(-c3ccccc3Cl)n2Cc2ccco2)cc1	-22%	6%	10%	18µM*	u	-2
COc1ccc(CCN2C(=O)N(c3ccc(C)cc3)C(=O)C2CC(=O)Nc2ccc(F)cc2)cc1 (centres undefined)	-18%	x	-2%	-2%	7.9µM*	-1
SMILES	HEK293 tox	p53 reactivation	GLP-1R agonist	ClpP mod	GLP1R inv ag	LDHA block
C=CCSc1nnc(-c2cc3c(-c4ccccc4)nn(C)c3s2)n1C	-12%	5%	11%	28µM*	-19%	1
COC(=O)N/N=C/c1ccc(-c2ccc(C)c(Cl)c2)o1	0%	9%	-8%	-3%	15%	-2
O=Nc1c(O)n(Cc2c(Cl)cccc2Cl)c2ccccc12	-15%	1%	-2%	-14%	u	-5
COCCn1c(COc2ccccc2)nnc1SCC(N)=O	-1%	3%	2%	0%	-7%	-1
CCCC(c1nnnn1CCc1ccccc1)N1CCN(C2CCCC2)CC1 (centres undefined)	-28%	8%	-1%	0.79µM*	u	-5
CCC(C)c1ccccc1NC(=O)CN(C)CCOc1ccc(Cl)cc1 (centres undefined)	-21%	-6%	12%	x	10µM*	7
CCn1c(C)nc2cc(S(=O)(=O)C(F)F)ccc21	8%	2%	0%	-2%	4%	-7
Cc1ccc(OCc2nnc(SCC(=O)c3ccccc3)n2-c2ccccc2)cc1	-25%	u	7%	1%	-15%	4
COc1ccc(OC)c(C2C(C(=O)Nc3ccccc3OC)=C(C)Nc3c(C(=O)Nc4ccc(F)cc4)cnn32)c1 (centres undefined)	-3%	x	x	u	-28%	7
Cc1ccc(CNC(=O)C2CCC(=O)N(CCc3ccccc3)C2)s1 (centres undefined)	1%	26%	6%	1%	7%	0
COc1ccc(C(=O)C2CCCN(Cc3c(O)cccc3OC)C2)cc1OC (centres undefined)	-20%	x	23%	x	17%	-5
CCCCCCN1C[C@H](O)[C@@H](n2cc(-c3ccc(F)cc3)nn2)C[C@@H]1c1ccccc1	-18%	x	-1%	-2%	5µM*	5
CC(C)c1cc(C(=O)N/N=C/c2cccnc2)cs1	21%	22%	17%	-3%	41%	-5
COc1ccc(C2CC(c3ccc(Cl)c(Cl)c3)Nc3nc(N)nn32)cc1 (centres undefined)	2%	-6%	0%	u	-5%	-8
O=C1c2ccccc2C(c2nnnn2Cc2ccccc2)N1Cc1ccco1 (centres undefined)	-6%	x	10%	-2%	2%	-9
C/C(=N\NC(=O)C(c1ccccc1)c1ccccc1)c1ccccn1	u	27%	-10%	1%	2.8µM*	-6
CCc1cc(-c2[nH]ncc2-c2nc3ccccc3n2C)c(O)cc1O	5%	-7%	-8%	-30%	-8%	0
CCc1ccc(NC(=O)CCS(=O)(=O)c2cccc3nsnc23)cc1	8%	1%	4%	0%	u	-4
